Measured values reported in PubChem BioAssay (NCI).
This is part of a sample that, as a whole, favours compounds with a hit. Of some 83,000 tested, about 20% had one in any assay.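 Interpretation: 100, growth as untreated; towards 0, rising growth inhibition; 0, no net growth; 0 to -100, cell death. Compounds scoring below 10 were considered active.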 Values without a mark were called inactive. The source made the active and inactive calls.

What follows are compounds tested on SK-MEL-5 melanoma (assay: NCI-60 one-dose screen, 48 h (100 = growth as untreated, 0 = no growth, -100 = all killed)). Conditions: 10 µM.
`C=CCSC(CC)(CC)C(=O)NC` showed a growth of 103%. For `Cc1c(Cl)cccc1NC(=O)CCCl`, the growth was 104%. `CC(=O)C1N=NCC1c1ccccc1` (centres undefined) gave a growth of 98.4%. `CCN(CC)CCOc1cccc2c1C(=O)c1cccc(OCCN(CC)CC)c1C2=O` showed a growth of 72%. For `CC(C)(C)OC(=O)CN1CCc2c(sc3ncnc(N/N=C/c4ccccc4Br)c23)C1`, the growth was 55.1%. `N#CCc1csc(Cc2ccccc2)n1` gave a growth of 102%. In the case of `Clc1ccc(C2=NN=C3C(Cc4ccccc4)=Nc4ccccc4N3C2)cc1`, the growth was 80.3%. In the case of `CCN(CC)CC(=O)N(CC)c1ccc(C)c(Cl)c1`, the growth was 98.4%. `COc1cc(-c2csc(NC(=O)Nc3ccc(Cl)c(C(F)(F)F)c3)n2)cc(OC)c1OC` was tested, and the growth was -79.9% (active).

These compounds were tested on UACC-62 melanoma in the same assay as above. Conditions: 10 µM.
`CCOS(=O)(=O)c1c(C(C)C)cc(C(C)C)cc1C(C)C` showed a growth of 98.4%. Work on `CC(C)CCN(CCC(C)C)CC(=O)Nc1ccc(S(=O)(=O)c2ccc(NC(=O)CN(CCC(C)C)CCC(C)C)cc2)cc1` yielded a growth of 29.7%. `O=C(N/N=C/c1cc([N+](=O)[O-])ccc1O)c1cccc2ccccc12` was tested, and the growth was 9.83% (active). For `COc1cc(Cc2cc(-c3ccccc3)n[nH]c2=O)cc(OC)c1OC`, the growth was 43.3%. `C1CN(CC2CCC(CN3CCOCC3)O2)CCO1` (centres undefined) showed a growth of 106%. In the case of `Cc1cc(=O)n2nnc3cc(Cl)c(Cl)cc3n12`, the growth was 106%. `CC(=O)N[C@H](C(=O)N[C@@H](CCCNC(=N)N)C(=O)N[C@@H](CCCCN)C(=O)N[C@@H](CCCNC(=N)N)C(=O)N[C@]1(C)CCCCCC/C=C\CCC[C@@](C)(C(=O)N[C@@H](CCCNC(=N)N)C(=O)N[C@@H](CCC(=O)O)C(=O)N[C@@H](CC(C)C)C(=O)N[C@H](C(=O)N[C@@H](CCC(=O)O)C(N)=O)C(C)C)NC(=O)[C@H](CCC(N)=O)NC(=O)[C@H](CC(C)C)NC(=O)[C@H](CC(C)C)NC(=O)[C@H](CCCNC(=N)N)NC(=O)[C@H](CCCNC(=N)N)NC(=O)[C@H](CC(C)C)NC1=O)C(C)C` was tested, and the growth was -43.3% (active). For `Cc1ccc(/C=C2/C(=O)N(C)c3ccc(S(=O)(=O)Nc4ccc(C(C)(C)C)cc4)cc32)s1`, the growth was 74.9%. For `CC(=O)[C@H]1CC[C@]2(C)[C@@H]1CC[C@@H]1[C@@]3(C)CC(CCC#N)(CCC#N)C(=O)C(C)(C)[C@@H]3CC[C@]12C`, the growth was 82.4%. For `O=C(CCn1cnc2c(cc(-c3ccccc3)n2-c2ccccc2)c1=O)Nc1ccc(F)cc1`, the growth was 63.2%. With `Cc1c(Cl)cccc1NC(=O)CN1CCOCC1` the growth was 103%. `CC(C)(C)OC(=O)CN1CCc2c(sc3ncnc(N/N=C/c4cccc5ccccc45)c23)C1` was tested, and the growth was 6.64% (active). `CCn1c(SCc2ccc(C)cc2)nnc1-c1nn(-c2ccc(Cl)cc2Cl)c(-c2ccc(Cl)cc2)c1C` was tested, and the growth was 21.2%. For `O=C(Nc1nc(-c2ccccc2)nc2c1sc(=S)n2-c1ccccc1)C(F)(F)F`, the growth was 86%. `Cc1c[nH]c(=O)n(Cc2nnc(CCC(=O)c3nc4ccccc4[nH]3)o2)c1=O` showed a growth of 41%. `CCCCN(CCCC)C(=O)[C@H](CC)[C@@H]1CC[C@@H](C)[C@@H]([C@H](C)[C@@H](O)[C@@H](C)C(=O)[C@H](CC)C2O[C@]3(C=CC(=O)[C@]4(CC[C@@](C)([C@H]5CC[C@](O)(CC)[C@H](C)O5)O4)O3)[C@H](C)C[C@@H]2C)O1` (some centres undefined) was tested, and the growth was 22.5%. Work on `CCN(CC)CCOc1cccc2c1C(=O)c1ccccc1C2=O` yielded a growth of 95.2%. For `COc1cc(OC)c2c(=O)c(O)c(-c3ccccc3)oc2c1`, the growth was 72.1%. In the case of `COc1ccc(-c2cc(-c3ccccc3)nc(SCCCC(=O)NO)n2)cc1`, the growth was -65.9% (active). For `COc1cc(-c2nn(-c3ccc(NC(=O)NCCNS(=O)(=O)c4ccc(F)cc4)cc3)cc2-c2ccncc2)ccc1Cl`, the growth was 25.7%. With `Cc1[nH]c2ccccc2c1/C=N/Nc1ncnc2sc3c(c12)CCN(CC(=O)OC(C)(C)C)C3` the growth was 81.9%. In the case of `O=C1CSC(=S)N1/N=C/c1ccc(Cl)s1`, the growth was 100%. `O=C(CC(CC(=O)c1ccccc1)c1ccccc1O)c1ccccc1` showed a growth of 81.5%. `CCOC(=O)c1cc(C(=O)c2cc(OC)cc(OC)c2)n2nc(C)ccc12` was tested, and the growth was 46.7%. Work on `CCCc1cn(CC(=O)Nc2nc3ccccc3s2)nn1` yielded a growth of 98.1%. Compound `CC(CN(C)C)Oc1ccc(OC(C)CN(C)C)c2c1C(=O)c1ccccc1C2=O` (centres undefined) has a growth of 68%. Compound `COc1cc(-c2nn(-c3cccc(NC(=O)NCCNC(=O)c4cccc(C(F)(F)F)c4)c3)cc2-c2ccncc2)ccc1Cl` has a growth of 50.7%. With `Cc1ccc(NCCNCC(C)(C)O)c2c(=O)c3ccc(Cl)cc3sc12` the growth was -66.6% (active). For `CNS(=O)(=O)Oc1ccc(-c2sc3cc(OS(=O)(=O)NC)ccc3c2C(=O)c2ccc(OCCN3CCCCC3)cc2)cc1`, the growth was 74.7%. `CN(C)CCOc1ccccc1NC1=C(Cl)C(=O)C(Nc2ccccc2OCCN(C)C)=C(Cl)C1=O` gave a growth of 95.6%. `COc1cc(-c2nn(-c3cccc(NC(=O)CCNc4ccc(N5CCOCC5)cc4)c3)cc2-c2ccncc2)ccc1Cl` was tested, and the growth was 13.9%. `C=CCSC(CC)(CC)C(=O)NC` gave a growth of 103%. Compound `Cc1c(Cl)cccc1NC(=O)CCCl` has a growth of 93.2%. In the case of `CC(=O)C1N=NCC1c1ccccc1` (centres undefined), the growth was 83.8%. For `CCN(CC)CCOc1cccc2c1C(=O)c1cccc(OCCN(CC)CC)c1C2=O`, the growth was 56.9%. Work on `CC(C)(C)OC(=O)CN1CCc2c(sc3ncnc(N/N=C/c4ccccc4Br)c23)C1` yielded a growth of 39.5%. Compound `N#CCc1csc(Cc2ccccc2)n1` has a growth of 103%. In the case of `Clc1ccc(C2=NN=C3C(Cc4ccccc4)=Nc4ccccc4N3C2)cc1`, the growth was 79.6%. `CCN(CC)CC(=O)N(CC)c1ccc(C)c(Cl)c1` gave a growth of 97.7%. With `COc1cc(-c2csc(NC(=O)Nc3ccc(Cl)c(C(F)(F)F)c3)n2)cc(OC)c1OC` the growth was 1.56% (active).
